# Screens as filed in PubChem.
# Sampled rows, rich in hits. Any-hit rate of the full collection: about 9.2%.
# ELG1 repair inh – qHTS screen for small molecules that inhibit ELG1-dependent DNA repair in human embryonic kidney (HEK293T) cells expressing luciferase-tagged ELG1. 2.3% of 330,000 active. HEK293T ELG1-luciferase reporter, luminescence, 16 h; DNA damage induced by 5-fluorouridine. Potency, µM (top dose mostly 46.1 µM), inactives show top-dose activity change, negative = inhibition, hits mostly inhibitors; further: on the % scale 0 is the no-effect control and ±100 the full control effect; nearly all actives have a fitted effect of over 55% in size
#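 In this reporter screen, reduction of luminescence relative to DMSO vehicle indicated activity. Compounds and 5-fluorouridine were added together to 2,000 cells per well, incubated for 16 hr at 37 °C, then developed with ONE-Glo.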
# SMN2 splice up – qHTS Assay for Enhancers of SMN2 Splice Variant Expression; 2.8% of 210,000 active; Potency, µM (titrated, usually from 46.1 µM), for the others: at the top dose activity change, positive = activation, actives largely listed as activators; HEK293 SMN2-luciferase splicing reporter, luminescence, 30-36 h; AID 1458, 2008; further: % of control where 0% means no effect; nearly all actives have a fitted effect of over 55% in size
#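 qHTS luciferase splicing reporter: luminescence rises when SMN2 exon 7 is included in transfected HEK293 cells. Compound exposure lasted 30-36 h at 37C, with 4.5 mM final sodium butyrate as control, followed by a ONE-Glo read.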
# NPC1 prom act – qHTS Assay for NPC1 Promoter Activators; Huh7 NPC1 promoter luciferase reporter, 24 h; Potency, µM (series often up to 9.22 µM), for inactives: at the highest dose activation, hits mostly activators; 2.4% of 320,000 active; further: % of control where 0% means no effect; nearly all actives have a fitted effect of over 60% in size
#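 Stably transfected Huh7 (NPC1 promoter→luciferase), 1500 cells/well in Opti-MEM + 10% FBS, 2 h settle, then compound 24 h at 37 °C. Luminescence after 10 min with Amplite reagent.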
# FLuc modulator – qHTS profiling assay for firefly luciferase inhibitor/activator using purifed enzyme and Km concentrations of substrates (counterscreen for miR-21 project); Luciferin 4-monooxygenase (Photinus pyralis), P08659; purified FLuc, Km substrates, luminescence inhibition; Potency, µM (highest dose often 57.5 µM), for the others: at the top dose activity change, negative = inhibition, usual class: inhibitors; 6.9% of 360,000 active;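 further: plate controls were vehicle for no effect and reference inhibitor for full effect; nearly all actives have a fitted effect of over 55% in size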
# Target sequence (P08659 whole entry, looked up): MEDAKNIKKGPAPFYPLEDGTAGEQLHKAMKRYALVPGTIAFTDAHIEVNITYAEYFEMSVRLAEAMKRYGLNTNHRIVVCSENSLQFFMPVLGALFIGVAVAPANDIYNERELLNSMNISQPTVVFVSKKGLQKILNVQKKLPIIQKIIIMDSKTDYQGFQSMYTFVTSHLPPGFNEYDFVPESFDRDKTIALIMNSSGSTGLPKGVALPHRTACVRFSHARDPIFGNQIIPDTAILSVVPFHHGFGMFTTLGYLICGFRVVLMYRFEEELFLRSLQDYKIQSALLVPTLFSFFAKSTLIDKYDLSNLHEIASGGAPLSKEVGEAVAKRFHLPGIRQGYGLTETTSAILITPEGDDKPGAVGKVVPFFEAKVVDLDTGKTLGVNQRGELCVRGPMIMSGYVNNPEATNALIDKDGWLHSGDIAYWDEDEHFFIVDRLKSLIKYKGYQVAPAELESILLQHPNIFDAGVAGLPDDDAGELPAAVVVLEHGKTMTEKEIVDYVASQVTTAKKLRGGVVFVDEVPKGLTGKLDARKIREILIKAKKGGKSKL
#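 Purified P. pyralis luciferase (10nM final) with 10uM D-luciferin and 10uM ATP (Km levels) in 50mM Tris acetate pH 7.5, 10mM Mg acetate, 0.01% Tween-20, 0.05% BSA; qHTS 6-point titration, ~60 µM downward; luminescence read.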
# ELG1 genotoxic – qHTS screen for small molecules that induce genotoxicity in human embryonic kidney (HEK293T) cells expressing luciferase-tagged ELG1; HEK293T ELG1-luciferase reporter, luminescence, 16 h; Potency, µM (doses to about 46 µM), without a hit: at the highest dose activity change, positive = activation, actives largely listed as activators; 1.3% of 330,000 active; further: % of control where 0% means no effect; nearly all actives have a fitted effect of over 60% in size
#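 Cells (2,000/well) expressing the ELG1-luciferase fusion are dosed by pin tool and kept 16 hr at 37 °C, 5% CO2. Signal comes from ONE-Glo luciferase reagent after 30 min at room temperature.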
# Rab9 promoter act – qHTS Assay for Rab9 Promoter Activators; Huh7 Rab9 promoter-luciferase reporter, luminescence, 24 h; Potency, µM (titrated, usually from 9.22 µM), inactives show at the top dose activation, negative = inhibition, most hits filed as activators; 2.8% of 320,000 active; further: % of control where 0% means no effect; nearly all actives have a fitted effect of over 60% in size
#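 Quantitative HTS format; Huh7 Rab9-luciferase reporter cells (1500/well) receive compound 2 h post-plating, incubate 24 h at 37 °C, then get luciferase reagent for 10 min before luminescence reading.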
# * = called active by the depositor; ? = inconclusive; nt = not tested or not shown; [ ] = remark or other dose. The call rests on the fitted dose curve; in most records, active means well fitted curve in the direction sought with a large enough effect; inconclusive means small, poorly fitted or top-dose-only effect, or another doubt; inactive means no such curve, though single readings can be large; an effect the other way counts as inactive or inconclusive. Potency means the concentration at half of the fitted maximal effect.
SMILES,ELG1 repair inh,SMN2 splice up,NPC1 prom act,FLuc modulator,ELG1 genotoxic,Rab9 promoter act
Cc1ccc(OC(C)C(=O)N2CCN(CCc3ccccn3)CC2)cc1C (centres undefined),nt,nt,nt,4.0%,nt,nt
CC(=O)Nc1cccc(OCCCNC(=O)c2ccc(C(C)(C)C)cc2)c1,6.3%,nt,14.2%,19µM*,-0.3%,17.2%
O=C(Nc1ccc(-c2csc(-c3ccccc3)n2)cc1)c1ccccc1Cl,5.4%,-1.0%,-3.6%,?,-1.9%,1.2%
COc1ccc(OC)c(CCNC(=O)c2ccc3[nH]c(C)c(C)c3c2)c1,nt,nt,nt,-1.1%,nt,nt
COc1ccccc1NC(=O)CSc1nnc(-c2ccc(NC(C)=O)cc2)n1C,-2.7%,-5.1%,-0.7%,-5.8%,-1.8%,7.3%
Cn1c(/C=C/c2ccc(Br)cc2)nc2ccccc2c1=O,?,nt,3.55µM*,?,?,?
Cc1[nH]nc(N)c1N=Nc1ccc(Br)cc1,21.4%,11.1%,4.9%,?,17.2%,-2.1%
NC(=O)C1CCN(C(=O)c2ccc([N+](=O)[O-])cc2NC(=O)c2cccs2)CC1,29.4%,nt,1.2%,-0.7%,2.1%,12.1%
CC1(C)CC(=O)C(C=Nc2ccc3c(c2)OCO3)=C(O)C1,?,?,0.0%,15.1µM*,?,17.7%
CCC(C)(C)NC(=O)CN(C(=O)C(=O)Nc1ccc2c(c1)OCCO2)C1CC1,20.2%,nt,2.5%,0.4%,0.0%,8.1%
Cc1ccc(OC(=O)c2ccc3nc(C)sc3c2)cc1,?,14.1µM*,0.794µM*,2.39µM*,2.91µM*,0.631µM*
CC1CCCC(C)N1C(=O)COC(=O)CSc1ccc(C(N)=O)cc1[N+](=O)[O-] (centres undefined),5.7%,nt,-5.1%,2.9%,0.3%,-2.6%
COc1ccc(-n2ncc(C(=O)N3CCN(c4ccc(F)cc4)CC3)c2C)cc1,20.6µM*,nt,-0.7%,-4.3%,-6.8%,-13.6%
O=C(NCCCN1CCOCC1)c1cc(-c2ccccc2)on1,?,-17.6%,14.4%,-3.4%,18.4µM*,27.4%
Oc1ccc(N=Nc2n[nH]c(-c3ccccc3)n2)cc1,?,?,1.58µM*,3.79µM*,8.2µM*,1µM*
CCn1c(/C=C/c2cccc([N+](=O)[O-])c2)nc2ccccc2c1=O,-0.3%,-70.6%,-4.7%,0.3%,-0.3%,3.2%
CC(C)(C)c1csc(NC(=O)c2c(F)c(F)c(F)c(F)c2F)n1,-9.5%,nt,0.5%,-0.3%,5.8%,10.8%
CCn1c(C)nc2cc(C(=O)NN=Cc3ccc([N+](=O)[O-])cc3)ccc21,0.0%,nt,nt,nt,-1.4%,nt
O=C(O)c1cccc(NS(=O)(=O)c2cccc(C(=O)Nc3ccccc3[N+](=O)[O-])c2)c1,-2.1%,nt,-1.4%,6.1%,-4.9%,2.2%
COc1ccc(C(=O)N/N=C/c2ccc(OC)c(COc3ccccc3)c2)cc1,12.0%,nt,1.1%,-0.8%,3.3%,1.0%
Cc1ccc(C(=O)Nc2ccc3c(c2)OCCO3)c(Cl)c1,?,nt,0.0891µM*,0.426µM*,?,0.0891µM*
CCOC(=O)c1cc(-c2ccccc2)nn1Cc1cc(CC)no1,?,nt,21.3%,?,?,?
CCOc1ccc(NC(=O)CCc2ccc(C)o2)cc1,?,nt,15.1%,-18.5%,8.5%,-3.1%
COc1ccc2nc(N3CCCCC3)c(/C=C3\SC(=S)NC3=O)cc2c1,-15.9%,nt,-3.5%,16.9µM*,-4.9%,-0.9%
COc1ccccc1-c1ccc(SCC(=O)NC2CCCCC2)nn1,?,nt,0.4%,-9.5%,-5.3%,0.7%
SMILES,ELG1 repair inh,SMN2 splice up,NPC1 prom act,FLuc modulator,ELG1 genotoxic,Rab9 promoter act
Cc1nn(Cc2cccc(C(=O)NC34CC5CC(CC(C5)C3)C4)c2)c(C)c1Br,23.1µM*,-49.9%,-3.4%,-9.2%,-9.8%,-0.4%
CCCCOC(=O)c1cccc(NC(=O)/C=C/c2ccccc2Cl)c1,nt,1.41µM*,nt,6.75µM*,nt,nt
CCOc1cccc2cc(-c3nc4ccc(C(=O)O)cc4[nH]3)c(=O)oc12,nt,nt,?,0.379µM*,nt,?
CCOc1ccc(/C=N/NC(=O)c2cc(-c3ccccc3)nc3ccccc23)cc1O,-15.9%,nt,0.5%,15.1µM*,-17.9%,0.5%
CCNC(=O)NC(=O)C(C)Sc1ncc(C(F)(F)F)cc1Cl (centres undefined),-2.6%,-10.9%,-5.0%,-2.6%,-3.4%,-2.2%
COc1ccc(/C=C2\C(=O)ON=C2c2cccc([N+](=O)[O-])c2)cc1,1.7%,9.0%,-3.7%,23.9µM*,0.5%,-3.1%
O=C(Nc1nnc(-c2cccs2)s1)C1CC1,?,?,29.6%,-4.2%,?,5.01µM*
CCOC(=O)c1cc(-c2ccccc2)sc1NC(=O)C(C)C,-24.6%,-10.4%,1.2%,-1.1%,-3.9%,-2.2%
O=C(Nc1ccc(OC(F)(F)F)cc1)c1cnc2n(c1=O)CCS2,?,-55.2%,?,-11.3%,7.31µM*,14.0%
CC1CCN(S(=O)(=O)c2ccc3c(c2)oc(=O)n3CC(=O)NCc2ccc3c(c2)OCO3)CC1,10.3µM*,-84.5%,-3.7%,2.2%,-15.1%,-10.0%
O=C(CSc1nnc(-c2cccnc2)o1)Nc1nccs1,19.5%,nt,?,-7.9%,?,?
Cc1ccc(NC(=O)c2ccc(NC(=O)c3ccccc3)cc2)cc1C,?,nt,?,26.9µM*,?,?
COc1ccc(C)cc1NC(=O)C1COc2ccccc2O1 (centres undefined),?,?,16.2%,?,10.4%,?
O=C(N/N=C/c1cn(-c2ccccc2)nc1-c1cccs1)c1ccccc1F,?,14.2%,0.6%,21.3µM*,-8.4%,4.8%
O=C(COC(=O)CCCNC(=O)c1ccc(Cl)cc1)Nc1ccc(Br)cc1,3.5%,-0.4%,-1.0%,3.38µM*,1.7%,0.2%
COc1cc(OC)c(NC(=O)CCc2nc(-c3ccc(C)cc3)no2)cc1Cl,-3.0%,11.3%,6.5%,21.3µM*,-0.1%,11.1%
c1ccc(CCNc2nc(-c3cccnc3)cs2)cc1,?,?,?,15.1µM*,?,?
CCc1ccc(N2CCn3c2nc2c3c(=O)n(Cc3ccc(F)cc3)c(=O)n2C)cc1,nt,nt,nt,9.53µM*,nt,nt
Cc1ccc(Oc2ccc(Oc3ccc(C)cc3)nn2)cc1,?,0.9%,16.6%,-4.1%,2.3%,25.9%
Fc1ccc(-c2nnc(-c3ccc(Cl)cc3Cl)o2)cc1,?,1µM*,0.224µM*,0.477µM*,1.64µM*,0.316µM*
O=C(COc1ccccc1F)Nc1ccc2c(c1)OCCO2,?,nt,1.78µM*,6.75µM*,10.3µM*,3.16µM*
O=C(Nc1nc2ccccc2s1)c1ccc(F)cc1,?,nt,0.708µM*,1.07µM*,2.59µM*,0.316µM*
C=CCOn1c(C)c(C(C)=O)c2c3nonc3ccc21,10.3µM*,-35.5%,-0.2%,-2.5%,-10.2%,-6.2%
